Compound activity deposited in PubChem by several laboratories.
Compounds with a hit are over-represented: about 4.1% of the library has one in this group of screens.
aSyn UTR inh – MLPCN primary screen, SNCA 5' untranslated region; alpha-synuclein 5'UTR reporter, inhibitor activity; inhibition, % (tested at 7.5 µM); actives 0.82% (n = 300,000); in the data active means inhibition above about 60%; inconclusive means no clear call, values can overlap the other calls;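 further: H4 neuroglioblastoma cells stably carrying SNCA 5'UTR luciferase fusion; 0% = DMSO wells and 100% = positive control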
Bfl-1 A1 inh – caspase 3/7 activation in MEF A1-2A-BIM cells, primary screen, A1 inhibitor project, cell-based, luminescence, HTS; Caspase-Glo 3/7 luminescence, 3 h; percent of clofoctol response, vehicle zero; caspase activation, % (concentration not given with the values); actives 0.066% (n = 330,000);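 active means over half of replicate activation scores above 10%, or exactly half above 10 with the replicate mean above 10; inconclusive means replicate mean below 10 yet half the replicates above 10; inactive means over half of replicates below 10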
Mdm2-MdmX inh – inhibitors of human Mdm2-MdmX association, primary screen, cell-based, luminescence, split luciferase, SaOS-2, uHTS; SaOS-2 split-luciferase Mdm2/MdmX complementation; inhibition, % at 8 µM; actives 3% (n = 330,000); AID 485346, 2010;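 active means inhibition of at least 50% at 8 µM in the primary screen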
Target sequence (O15151 whole entry, looked up): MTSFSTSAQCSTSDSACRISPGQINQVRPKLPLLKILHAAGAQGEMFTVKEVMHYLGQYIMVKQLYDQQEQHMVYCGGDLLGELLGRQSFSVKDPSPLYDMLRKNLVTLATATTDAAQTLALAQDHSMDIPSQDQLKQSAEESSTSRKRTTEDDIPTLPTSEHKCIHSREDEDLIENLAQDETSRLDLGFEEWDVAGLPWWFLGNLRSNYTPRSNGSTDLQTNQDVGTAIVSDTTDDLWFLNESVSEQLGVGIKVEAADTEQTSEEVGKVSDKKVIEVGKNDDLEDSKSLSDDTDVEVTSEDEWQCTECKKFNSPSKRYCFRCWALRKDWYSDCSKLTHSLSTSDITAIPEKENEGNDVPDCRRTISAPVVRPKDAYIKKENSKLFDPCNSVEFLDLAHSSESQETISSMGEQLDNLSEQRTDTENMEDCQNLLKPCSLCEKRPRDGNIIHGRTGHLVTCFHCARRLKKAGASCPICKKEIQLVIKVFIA
Target sequence (Q00987 whole entry, looked up): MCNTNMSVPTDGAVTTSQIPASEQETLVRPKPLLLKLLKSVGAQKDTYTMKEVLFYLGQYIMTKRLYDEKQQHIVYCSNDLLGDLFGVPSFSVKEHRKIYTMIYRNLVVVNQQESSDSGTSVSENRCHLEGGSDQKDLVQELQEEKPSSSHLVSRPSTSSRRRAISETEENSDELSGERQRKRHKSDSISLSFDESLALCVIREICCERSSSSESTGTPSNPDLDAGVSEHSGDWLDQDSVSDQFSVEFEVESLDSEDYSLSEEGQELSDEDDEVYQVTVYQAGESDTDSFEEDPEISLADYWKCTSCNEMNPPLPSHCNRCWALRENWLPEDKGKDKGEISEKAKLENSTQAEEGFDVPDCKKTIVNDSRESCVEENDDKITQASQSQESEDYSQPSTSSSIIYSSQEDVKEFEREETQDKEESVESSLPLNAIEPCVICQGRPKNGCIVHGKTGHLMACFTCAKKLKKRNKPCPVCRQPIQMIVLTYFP
CSC inhib – cancer stem cell viability inhibitors, primary screen, luminescence | inhibition, % at 7.5 µM | actives 1.1% (n = 300,000) | cancer stem cell-like cells viability | AID 2717, 2010; in the data active means inhibition above about 75%; inconclusive means no clear call, values can overlap the other calls; tested in HMLE shEcad cells
Beta apoptosis – inhibitors of cytokine-induced beta cell apoptosis, primary screen, luminescence | INS-1E cytokine-induced death, ATP luminescence, 48 h; percent of positive-control rescue, neutral wells zero | actives 0.8% (n = 300,000) | protection from apoptosis, % (no concentration beside the values);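 active means Every replicate reaches about 75%, or at least half do and their mean reaches it too, limit read from the data; inconclusive means At least half of replicates reach the limit but their mean does not; inactive means Under half of replicates reach the limit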;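 further: 0% = cytokine-treated negative control wells and 100% = positive control rescue; higher means more ATP so stronger rescue from cytokine killing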
Mdm2 MdmX conf – Mdm2-MdmX complex disruptors, retested hits, confirmation, luminescence, single concentration | shares compounds with Mdm2-MdmX inh | Mdm2-MdmX binding, luminescent assay | inhibition, % at 8 µM | actives 55% (n = 10,000); in the data active means inhibition above about 40%
FLuc counter – full-length luciferase signal inhibition, confirmation, counter-screen for Mdm2/MdmX interaction inhibitor project, cell-based, single concentration, SaOS-2; shares compounds with Mdm2-MdmX inh; SaOS-2 full-length luciferase counterscreen, luminescence; inhibition, % at 8 µM; actives 77% (n = 6,200);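 active means mean inhibition at 8 µM reaching about 37%, which flags the compound as non-specific, limit read from the data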;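 further: p53-null SaOS-2 cells with luciferase driven by a doxycycline-inducible promoter; compound on cells about two nights before reading with doxycycline added after day one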
* marks the source's active call; other numbers are inactive results; ? = inconclusive; . = no result shown.

SMILES	aSyn UTR inh	Bfl-1 A1 inh	Mdm2-MdmX inh	CSC inhib	Beta apoptosis	Mdm2 MdmX conf	FLuc counter
Cc1cc(NC(=O)C(C)SCC(=O)OCc2ccc(Cl)cc2Cl)no1 (stereo not given)	.	0	34	-13	-1	.	.
Brc1ccccc1OCCNCc1ccccc1	-56	-1	6	10	6	.	.
O=C(CSc1nnc(-c2cccnc2)o1)Nc1cccc(Cl)c1	-119	0	-12	-10	-5	.	.
CN(CC(=O)Nc1cccc(F)c1)C(=O)CCCN1C(=O)c2cccc3cccc(c23)C1=O	-14	2	12	-5	2	.	.
CCC1CCc2sc(C(=O)NCC(c3ccc(OC)cc3)N3CCCC3)cc2C1 (stereo not given)	-19	1	50*	-1	10	31	.
CCc1nn(CCCC(=O)N2CCN(c3cccc(C)c3C)CC2)c(=O)c2cc3occc3n12	23	-1	93*	74	-3	61*	78*
O=C(NCC1CC1)c1cccc2c1C(=O)c1ccc(-c3ccc(OC(F)(F)F)cc3)cc1S2(=O)=O	.	1	66*	.	5	8	.
O=C(Nc1cccc(S(=O)(=O)NCc2ccco2)c1)c1cc(-c2ccc(F)cc2)nc2ccccc12	-39	0	69*	2	.	32	76*
CC(=O)Nc1ccc(/C(C)=N/Nc2nc(Nc3cccc4ccccc34)nc(N3CCOCC3)n2)cc1	-28	1	54*	-3	68	28	.
Cc1ccccc1S(=O)(=O)Oc1cccc2c(O)cccc12	-17	1	7	32	-5	.	.
Cc1ccc2cc(CN(CC3CCCO3)C(=S)NCc3ccco3)c(=O)[nH]c2c1C (stereo not given)	47	0	83*	1	-6	58*	37*
Cc1cc(C)c2c(c1)/C(=c1/sc3n(c1=O)CN(c1ccccc1)CN=3)C(=O)N2	-23	0	57*	2	1	-5	.
c1ccc2c(c1)CCc1ccccc1C2=C1CCNCC1	2	0	67*	18	-10	49*	73*
Cc1ccc2c(c1)[C@H]1[C@H](CO2)[C@H](c2ccccc2)[C@]2(C)C(=O)Nc3ccccc3C(=O)N12	.	0	41	.	15	.	.
Cc1cccc2cc(C#N)c(SCCN3CCCCC3)nc12	-9	1	0	1	37	.	.
Cc1nn(-c2ccccc2)c(C)c1-c1nnc(C(F)(F)F)o1	-24	0	8	.	.	.	.
O=C(CCNS(=O)(=O)c1ccc(Br)cc1)NCCc1ccc(Cl)cc1	24	-1	29	-10	-6	.	.
Cc1ccc(C)c(-c2cc(C(=O)Nc3sc(C)c(C)c3C(N)=O)c3ccccc3n2)c1	-28	0	51*	54	-5	18	.
CCc1sc(C(=O)Nc2nc(-c3ccccn3)cs2)cc1C	.	-2	64*	49	37	40*	37*
Cc1ccc(Cn2c(C(CO)Nc3nc(-c4ccc(Cl)c([N+](=O)[O-])c4)cs3)nc3ccccc32)cc1 (stereo not given)	-43	1	64*	23	-4	16	.
Cc1cc(C(=O)c2ccc(Cl)cc2)c(NC(=O)CCl)s1	28	2	67*	9	22	6	.
Oc1c(Br)cc(/C=N/Nc2ccc(Cl)nn2)cc1Br	-7	0	-32	-2	3	.	.
Cc1ccc2oc(=O)c3cnn(CC(=O)N4CCc5ccccc5C4)c3c2c1	-16	2	-7	-18	-2	.	.
COC(=O)c1cccc(NC(=O)CN2CCc3ccccc3C2)c1	2	0	9	-20	-4	.	.
O=C(Cc1cccc(C(F)(F)F)c1)N1CCCC1	-7	0	9	3	2	.	.
SMILES	aSyn UTR inh	Bfl-1 A1 inh	Mdm2-MdmX inh	CSC inhib	Beta apoptosis	Mdm2 MdmX conf	FLuc counter
COC(=O)C1=C(C(=O)OC)[C@@H]2N(C)c3ccc(OC)cc3[C@@]23C[C@@H](C(=O)OC)N(C(=O)c2ccc(Br)cc2)C3=N1	-9	2	69*	35	-6	-1	.
COc1ccc(/C=C2\SC(=S)N(CCC(=O)Nc3ccc(O)cc3)C2=O)cc1	-12	0	17	7	.	.	.
CN(C)C(CNC(=O)c1cc(S(=O)(=O)N2CCOCC2)ccc1F)c1cccs1 (stereo not given)	.	1	19	-11	-1	.	.
Cc1c(Cc2ccccc2)c(=O)oc2cc(OCC(=O)N3CCC(C(N)=O)CC3)ccc12	22	0	-10	-6	-8	.	.
CC(=O)Nc1ccc(Nc2ccc3c4c(cc(=O)n3C)-c3ccccc3C(=O)c24)cc1	-24	-1	59*	6	18	30	.
CC(C)C(NC(=O)c1ccc(C(C)(C)C)cc1)C(=O)N1CCCC1 (stereo not given)	-1	0	-5	4	-4	.	.
Cc1cc(C=C2C(=O)c3ccccc3C2=O)c(C)n1-c1ccccc1	-43	-12	62*	.	-2	56*	34
CC(C)=CCC/C(C)=C/CNC(=O)C[C@H]1C[C@H](C(=O)N(C(C)C)C(C)C)[C@@]2(C)c3[nH]c4ccc(Cl)cc4c3CCN2C1=O	.	.	51*	.	.	1	.
CCOC(=O)c1sc(NC(=O)CSc2nc3c(c(=O)n2-c2ccc(C)cc2)SCC3)c(C(=O)OCC)c1C	37	-1	64*	5	-2	-1	.
CN(CC(=O)Nc1ccccc1Cl)C(=O)COC(=O)c1nc(Cl)c(Cl)c(Cl)c1Cl	-129	1	78*	30	0	41*	31
S=c1[nH]nc(-c2ccco2)n1/N=C/C(Cl)=C/c1ccccc1	-172	-1	62*	83*	2	-39	.
CCCN(C(=O)c1cnccn1)c1c(N)n(Cc2ccccc2)c(=O)[nH]c1=O	.	0	5	.	6	.	.
CCOc1ccc(S(=O)(=O)N2CCC(C(=O)NC3CC3)CC2)cc1Cl	13	-1	5	-4	.	.	.
CC(C)(C)C(=O)N1CCN(c2ccc(NC(=O)c3ccc([N+](=O)[O-])o3)cc2)CC1	29	1	54*	1	-19	46*	31
CCN(CC)S(=O)(=O)c1ccc(C(=O)Nc2cccc(C)c2)cc1	-25	0	12	-7	-2	.	.
CCOC(=O)C1=C(N)n2c(s/c(=C/c3ccccc3)c2=O)=C(C(=O)OCC)C1c1ccccc1 (stereo not given)	-10	-1	51*	-9	4	-10	.
Cc1ccc(NC(=O)NNC(=O)Cn2nc(-c3ccccc3)c(-c3ccccc3)c(C#N)c2=O)cc1	-12	0	53*	18	15	57*	92*
